Our source for the z-score and composite z-score values is PubChem BioAssay.

Calls of active or inactive are those of the source. Unless noted, the rule behind the calls is not given here.

Test [1] is described as follows: HepG2 liver cancer cell viability effects, profiling panel, resazurin fluorescence, 24 h, PK04 Diversity Set (AID 1172). Note: test concentration not given here. Particulars: higher = more signal. Background: Resazurin is reduced to fluorescent resorufin, in cell work by metabolically active cells.
Test [2] in a line: basal S. cerevisiae growth modulation, no modifier, primary screen, OD600, strain BY4716, 24 h, basal condition (AID 1173). Particulars: OD600, 24 h, higher = more signal, called active from +8 up or from −8 down.
Test [3] is described as follows: MM1S myeloma cell viability, profiling panel, resazurin fluorescence, basal, 24 h, PK04 Diversity Set (AID 1174).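 Note: MM1S multiple myeloma cell line; test concentration not given here.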 The settings on record: higher = more signal, called active from +8 up or from −8 down.
The target of test [4] is Dihydroorotate dehydrogenase (quinone), mitochondrial (Plasmodium falciparum (isolate 3D7)) (UniProt Q08210). As to the kind of experiment: PfDHODH enzyme inhibitors, primary screen, biochemical, C-terminal His tag, absorbance 600 nm (AID 1175).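 Note: recombinant parasite enzyme with a five histidine tag at its C terminus; test concentration not given here.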 The settings on record: DCIP absorbance 600 nm, higher = more signal, called active from +8 up or from −8 down.
Chain of Dihydroorotate dehydrogenase (quinone), mitochondrial (Plasmodium falciparum (isolate 3D7)) (Q08210 whole entry, looked up): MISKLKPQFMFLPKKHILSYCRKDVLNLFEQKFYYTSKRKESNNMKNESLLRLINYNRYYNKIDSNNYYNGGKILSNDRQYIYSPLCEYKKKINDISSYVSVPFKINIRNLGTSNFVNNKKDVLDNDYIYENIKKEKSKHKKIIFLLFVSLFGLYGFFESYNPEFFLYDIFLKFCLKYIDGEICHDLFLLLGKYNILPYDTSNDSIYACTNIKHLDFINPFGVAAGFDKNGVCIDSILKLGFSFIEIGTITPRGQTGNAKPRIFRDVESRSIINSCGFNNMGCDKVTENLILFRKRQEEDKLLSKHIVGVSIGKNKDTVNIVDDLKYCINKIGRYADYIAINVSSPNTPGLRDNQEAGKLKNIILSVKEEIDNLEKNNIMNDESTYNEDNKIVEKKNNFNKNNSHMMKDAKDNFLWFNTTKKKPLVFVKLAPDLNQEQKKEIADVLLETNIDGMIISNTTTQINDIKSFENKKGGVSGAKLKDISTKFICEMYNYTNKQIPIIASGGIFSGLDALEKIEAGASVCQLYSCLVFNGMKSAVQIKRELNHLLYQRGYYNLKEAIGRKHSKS
The nature of test [5]: P. aeruginosa biofilm formation inhibitors, primary screen, strain PAO1, LB-PBS medium, absorbance 600 nm (AID 1176). Note: test concentration not given here. The settings on record: P. aeruginosa PAO1 growth/biofilm, A600, 12 h; higher = more signal.
The nature of test [6]: S. cerevisiae RM11-1a growth modifiers, primary screen, strain RM11-1a, OD600, basal, 24 h (AID 1177).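 Note: cultures grown under basal conditions with no added stressor; test concentration not given here.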 The settings on record: OD600, 24 h, higher = more signal, called active from +8 up or from −8 down.
Test [7] is described as follows: E. coli acrAB mutant growth effects, primary screen, E. coli filamentation inducers, strain DRC39, OD650, 24 h (AID 1178).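 Note: growth measured as culture turbidity by optical density at 650 nm; test concentration not given here.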 The settings on record: higher = more signal, called active from +8 up or from −8 down.
Test [8] in a line: E. coli acrAB mutant growth effects, primary screen, E. coli filamentation inducers, strain DRC39, OD650, 48 h (AID 1179).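 Note: screen aims at cell division blockers that make cells filament.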 Particulars: E. coli DRC39 delta-acrAB growth, higher = more signal, called active from +8 up or from −8 down.
A short description of test [9]: RPMI8226 myeloma cell viability, profiling panel, resazurin fluorescence, basal, 24 h, PK04 Diversity Set (AID 1180).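 Note: RPMI8826 multiple myeloma cell line at 5000 cells per well; test concentration not given here.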 Particulars: higher = more signal.
Test [10] addresses E3 ubiquitin-protein ligase XIAP (Homo sapiens) (UniProt P98170). Put plainly: XIAP binders, primary screen, biophysical, small-molecule microarray, fluorescence 635 nm (AID 1181).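 Note: score merges 667 nm emission and signal to noise over triplicate slides.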 The settings on record: small-molecule microarray binding, higher = more signal.

Chain of E3 ubiquitin-protein ligase XIAP (Homo sapiens) (P98170 whole entry, looked up): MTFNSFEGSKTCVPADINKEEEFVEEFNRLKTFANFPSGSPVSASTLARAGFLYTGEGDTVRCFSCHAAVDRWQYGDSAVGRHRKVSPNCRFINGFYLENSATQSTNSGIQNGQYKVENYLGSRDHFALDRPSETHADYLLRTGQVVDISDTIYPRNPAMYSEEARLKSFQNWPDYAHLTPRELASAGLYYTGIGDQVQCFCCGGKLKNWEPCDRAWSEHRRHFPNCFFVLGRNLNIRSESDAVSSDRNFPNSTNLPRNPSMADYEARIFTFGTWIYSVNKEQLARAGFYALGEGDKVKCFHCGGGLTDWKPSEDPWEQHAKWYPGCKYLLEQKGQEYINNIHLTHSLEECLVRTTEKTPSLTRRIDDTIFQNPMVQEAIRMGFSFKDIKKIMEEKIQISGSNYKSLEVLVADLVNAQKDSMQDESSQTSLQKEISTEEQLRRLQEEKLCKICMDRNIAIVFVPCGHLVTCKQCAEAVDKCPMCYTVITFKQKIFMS

In the case of `CC(C)C(CO)N1C(=O)[C@@H]2C3C(=O)OCCC/C=C\[C@H]3OC23C=CCN(C(C)(C)C)C(=O)[C@@H]13` (stereo not given in full), the z-score in [1] was -0.263; in test [2], 0.463 (inactive); in test [3], -0.428 (inactive); in test [5] it was -0.0711 (inactive); in test [6], -0.348 (inactive); in test [7], 0.235 (inactive). Besides, the z-score in test [8] was 0.129 (inactive); in test [9], -0.489. Further, the composite z-score in test [4] is -1.85 (inactive); in test [10] it was -0.204.

As to `CCCCC=C[C@@H](NC(=O)c1ccc(-c2ccccc2)cc1)c1ccccc1`, the z-score in test [1] was 0.272; in [2], -0.447 (inactive); in test [3] it was -0.821 (inactive); in test [5], 0.191 (inactive); in test [6], 0.491 (inactive); in [7], -0.335 (inactive). The z-score is -0.0289 (inactive) in [8] and -1.75 in test [9]. The composite z-score is 0.34 (inactive) in test [4] and -0.0272 in test [10].

For `C=C(C)c1cc2c(c(CCCCCC)n1)[Si](C(C)C)(C(C)C)OC2`, the z-score in test [1] was -0.0592; in [2], 1.37 (inactive); in [3], 0.272 (inactive); in test [5], -0.735 (inactive); in [6] it was 1.06 (inactive); in test [7], 0.251 (inactive). Moreover, the results for the z-score in test [8] and in test [9] were 0.246 (inactive) and 0.16, respectively. For the same molecule, the results for the composite z-score in test [4] and in test [10] were 4.59 (inactive) and 0.0623, respectively.

Take `COC(=O)[C@@]1(Cc2ccccc2N=[N+]=[N-])N=C(c2ccc(OCCCO)cc2)O[C@H]1c1ccccc1N=[N+]=[N-]`: the z-score is -4.43 in [1]; -0.596 (inactive) in test [2]; -8.41 (active) in [3]; 0.715 (inactive) in test [5]; 0.897 (inactive) in test [6]; 2.12 (inactive) in [7]. Besides, the z-score in test [8] was 1.91 (inactive); in test [9], -6.83. In addition, the values for the composite z-score in test [4] and in test [10] were -0.071 (inactive) and 0.0296, respectively.

For `CN(C)CCCNC(=O)[C@@H]1c2ccccc2C(=O)N(Cc2ccccc2Cl)[C@H]1c1ccc(CO)cc1`, the z-score in [1] is 0.248; in test [2] it was -0.433 (inactive); in test [3] it was 0.608 (inactive); in [5] it was 0.0561 (inactive); in test [6], -0.39 (inactive); in test [7], 0.206 (inactive). Also, the values for the z-score in [8] and in [9] were -0.2 (inactive) and 0.179, respectively. Further, the composite z-score was 0.411 (inactive) in test [4] and -0.02 in [10].

For the molecule `COCCOC(=O)N1C(=O)[C@@]2(c3cc(C#Cc4ccc(OC)cc4)ccc31)[C@H](c1ccc(O)cc1)N1[C@H](c3ccccc3)[C@H](c3ccccc3)OC(=O)[C@H]1[C@@H]2C(=O)N1CCCCCCC1`, the z-score was -0.113 in [1]; 0.603 (inactive) in test [2]; -0.431 (inactive) in [3]; 0.213 (inactive) in test [5]; 0.266 (inactive) in [6]; -0.551 (inactive) in test [7]. In addition, the figures for the z-score in test [8] and in [9] were -0.341 (inactive) and -0.332, respectively. The composite z-score in test [4] is -0.15 (inactive); in test [10], -0.158.

As to `O=C(NCC(F)(F)F)[C@@H]1c2ccccc2C(=O)N(Cc2ccc(OC(F)(F)F)cc2)[C@H]1c1ccc(CO)cc1`, the z-score in [1] was 1.09; in [2], -1.13 (inactive); in [3], 0.482 (inactive); in [5], -0.177 (inactive); in test [6] it was 0.0971 (inactive); in test [7] it was 0.504 (inactive). Also, the z-score is 0.632 (inactive) in [8] and 1.04 in [9]. Further, the composite z-score in test [4] is -0.504 (inactive); in [10], 0.104.

Regarding `COCCOC(=O)N1C(=O)[C@@]2(c3cc(C#CC4=CCCCC4)ccc31)[C@H](C(=O)N1CCCCCCC1)[C@H]1C(=O)O[C@H](c3ccccc3)[C@H](c3ccccc3)N1[C@@H]2c1ccc(O)cc1`, the z-score in test [1] was 0.0166; in [2], 0.566 (inactive); in test [3] it was 0.0499 (inactive); in test [5], 1.51 (inactive); in test [6], 0.396 (inactive); in test [7], -0.698 (inactive). Also, the z-score in test [8] was -0.863 (inactive); in test [9] it was -0.258. Further, the composite z-score was -1.67 (inactive) in test [4] and -0.0025 in test [10].

For the molecule `CC(C)N1CC=CC23O[C@@H]4C=CCOC(=O)[C@@H]4[C@H]2C(=O)N(CCCO)[C@@H]3C1=O` (stereo not given in full), the z-score is -0.128 in [1]; -1.91 (inactive) in [2]; 1.34 (inactive) in test [3]; 0.248 (inactive) in test [5]; -1.68 (inactive) in test [6]; -0.135 (inactive) in test [7]. Also, the z-score in test [8] is 0.2 (inactive); in test [9] it was 0.939. The composite z-score in test [4] was -0.201 (inactive); in test [10] it was 0.29.

Regarding `CC(C)(C)OC(=O)CC[C@]1(C(=O)NCC(O)CO)N=C(c2ccc(OCCCO)cc2)O[C@H]1c1ccccc1` (stereo not given in full), the z-score is 0.309 in [1]; -1.84 (inactive) in test [2]; 1.04 (inactive) in test [3]; 0.882 (inactive) in [5]; -0.87 (inactive) in test [6]; 1.41 (inactive) in test [7]. The figures for the z-score in test [8] and in [9] were 0.419 (inactive) and 0.949, respectively. Further, the values for the composite z-score in [4] and in test [10] were -1.89 (inactive) and -0.0203, respectively.

`C=CCN1C(=O)[C@@]2(CCS(=O)(=O)c3ccccc3)N=C(c3ccc(OCCCO)cc3)O[C@H]2c2ccccc21`: the z-score is -0.436 in test [1]; 0.698 (inactive) in [2]; -0.427 (inactive) in test [3]; 0.563 (inactive) in [5]; 1.45 (inactive) in test [6]; -0.0209 (inactive) in [7]. Also, the values for the z-score in test [8] and in [9] were 0.242 (inactive) and -2.12, respectively. Moreover, the values for the composite z-score in [4] and in test [10] were -0.218 (inactive) and -0.0421, respectively.
